# Shiga toxin inh: inhibitors of Shiga toxin in Vero cells | Vero cells, Shiga toxin protein synthesis inhibition reporter | inhibition, % at 38.7 µM | hit rate 9.2% among 290,000 | AID 2315; in the data active means inhibition mostly above about 28%, no sharp cut-off; inactive means mostly below about 43%; further: 0% is about no effect
# Cycloheximide cs: counter-screen hit for Shiga toxin inhibitors, cycloheximide; max response, %; hit rate 12% among 300,000; cell reporter, cycloheximide protein synthesis inhibition counterscreen; AID 2314; in the data active means max response mostly above about 13%, no sharp cut-off; inactive means mostly below about 14%; further: read at 38.3 µM for the half of the compounds with a filed dose; 0% is about no effect
# Pf growth 48h: P. falciparum growth inhibition at 48 hours (one generation); P. falciparum luciferase growth in erythrocytes, 48 h; Potency, µM (doses to about 28.7 µM), inactives show top-dose activity change, negative = inhibition, actives largely listed as inhibitors; hit rate 5.9% among 310,000; further: potency means the concentration at half of the fitted maximal effect; on the % scale 0 is the no-effect control and ±100 the full control effect
#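 Luminescence readout; reporter = integrated firefly luciferase in P. falciparum. RBC culture at 2% hematocrit, 0.1% parasitemia final, 37 C/5% CO2; decreased signal taken as growth inhibition.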
# HCMV inh: inhibitors of human cytomegalovirus; AID 1259415; HFF cells, HCMV-luciferase reporter, 72 h; stronger effect = lower value; hit rate 4.5% among 410,000; activity change, negative = inhibition, % at 57.5 µM; in the data active means activity change below about -60%; inconclusive means no clear call, values can overlap the other calls; inactive means above about -39%; further: on the % scale 0 is the no-effect control and ±100 the full control effect
#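 Two-dose cell screen: HFF monolayers treated with compounds and infected with luciferase-expressing HCMV at 1 PFU/cell, 72 h at 37C, then lysed for luciferase measurement.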
# Pf growth 96h: P. falciparum growth inhibition at 96 hours. AID 504834. hit rate 6.9% among 320,000. Potency, µM (titrated, usually from 28.7 µM), for inactives: top-dose activity change, negative = inhibition, most hits filed as inhibitors. P. falciparum luciferase reporter growth, 96 h; further: potency means the concentration at half of the fitted maximal effect; on the % scale 0 is the no-effect control and ±100 the full control effect
#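 Luminescence readout: decreased luciferase signal marks inhibited growth of reporter-expressing P. falciparum in infected red cells (2% hematocrit, 0.05% parasitemia final), exposed to compound two generations (96 h, 37 C, 5% CO2).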
# * marks the source's active call; other numbers are inactive results; ? = inconclusive; . = not tested or not shown; + = active, no number; [ ] = another dose, or the depositor's remark. Most compounds without a hit are left out; they make up all but 20% or so of the library. Unless noted, the call rests on the fitted dose curve; in most records, active means well fitted inhibition curve with a large enough effect; inconclusive means small, poorly fitted or top-dose-only effect, or another doubt; inactive means no such curve, though single readings can be large or run the other way.
SMILES,Shiga toxin inh,Cycloheximide cs,Pf growth 48h,HCMV inh,Pf growth 96h
CNCCCOc1cccc(OC(C)C)c1,141*,19*,16%,18,.
Cc1ccc(C(=O)Nc2ccc(OCc3ccccc3)cc2)s1,97,18*,?,4,?
Cc1cccc(C2=NC(C(F)(F)F)(C(F)(F)F)c3c(n(-c4ccc(F)cc4)c(=O)[nH]c3=O)N2)c1,-8,-4,13µM*,?,12µM*
CCNc1nc(Cl)nc(NC2CCCCC2)n1,.,21*,44%,22,44%
CC(C)c1ccc(NC(=O)[C@H]2CSCN2C(=O)[C@@H]2CCC(=O)N2)cc1,9,8,5%,-9,102%
COc1ccccc1NC(=S)N/N=C/c1cccc(C)c1,17,23*,0%,18,-60%
CCN1c2ccccc2-c2nc(SCC(=O)Nc3cc(C)c(Cl)cc3OC)ncc2S1(=O)=O,.,.,.,-14,.
O=C(NCc1ccc(OC(F)(F)F)cc1)C1CC(c2c(Cl)cccc2Cl)=NO1 (centres undefined),-3,-3,1.3µM*,28,36%
COc1cccc(NC(=O)C(=O)NCCc2csc3nc(-c4ccccc4C)nn23)c1,.,.,.,12,.
CCCCCCN(C(=O)CCCCCN1C(=O)NC(c2ccc(-c3ccccc3)cc2)C(C(=O)OCc2ccccc2)=C1C)C(C(=O)NCCCC)c1ccccc1 (centres undefined),0,-2,2.6µM*,18,1.9µM*
Cn1nccc1NS(=O)(=O)c1ccc(NC(=O)C(F)(F)F)cc1,-2,-1,2%,6,-2%
C/C(=C\c1ccc(C)o1)C(=O)c1c(C)cc(C)[nH]c1=O,21,-6,-10%,0,30%
Cc1cn(CCC(=O)Nc2ccc(N3CCOCC3)cc2)c2ccccc12,61*,66*,8%,11,?
COc1cccc(-c2oc3c(c2C(=O)OCCN(C)C)C(O)CCC3)c1 (centres undefined),.,.,.,-5,.
COc1ccc(NS(=O)(=O)c2cccc(C(=O)N3CCOCC3)c2)cc1,.,.,.,-1,.
O=C1N[C@@H](Cc2ccccc2)C(=O)N2[C@H]1C[C@]1(Br)c3ccccc3N(S(=O)(=O)c3ccc(F)cc3)[C@H]21,.,.,.,-1,.
COc1ccccc1C(=O)NCCC(=O)NCc1cccnc1,.,.,-17%,-2,-4%
O=C(Nc1cnn(C23CC4CC(CC(C4)C2)C3)c1)c1cc(-c2ccccc2)on1,-4,-2,10µM*,?,.
COc1ccc(NC(=O)N[C@H]2CC[C@@H](CC(=O)NC3CCC3)O[C@@H]2CO)cc1,.,.,.,-28,.
O=C(Oc1ccc([N+](=O)[O-])cc1)c1cccnc1,7,-6,0%,-14,?
O=C(CCNC(=O)c1ccccc1Cl)Nc1cc(S(=O)(=O)N2CCOCC2)ccc1N1CCCC1,4,-4,-14%,-29,-4%
O=C(Nc1nc2n(n1)C(c1ccccc1)CC(c1ccc(Cl)cc1)N2)c1ccco1 (centres undefined),19,1,13µM*,-15,?
S=C(NCc1cccnc1)Nc1cc(Cl)cc(Cl)c1,-5,7,2.9µM*,-9,?
COC(=O)[C@@]12CCCCN1[C@H](c1ccc(-c3ccccc3)cc1)[C@H]1C(=O)N(C)C(=O)[C@H]12,.,.,-19%,-13,1%
CCOc1ccc(-n2c(SCC(=O)N3CCC(C(=O)O)CC3)nc3ccccc3c2=O)cc1,-4,-6,6%,-23,-28%
SMILES,Shiga toxin inh,Cycloheximide cs,Pf growth 48h,HCMV inh,Pf growth 96h
CN1CCN(C(=O)c2cc(-c3ccco3)on2)CC1,36,15*,68%,7,8%
O=C(NCc1ccc2c(c1)OCO2)c1ccc(Br)s1,16,12*,83%,0,41%
COc1cccc(-c2cc(C(=O)NCCc3ccc(C)cc3)[nH]n2)c1,.,.,.,-4,.
Clc1ccc(N=C2SCCS2)cc1,76*,46*,71%,34,12%
COc1ccc(OC)c2nc(-c3ccc4c(c3)OCO4)ccc12,105*,62*,.,135,422%
CCOC(=O)C1(Cc2cccc(Cl)c2)CCCN(C2CCN(C(C)=O)CC2)C1 (centres undefined),16,-1,?,0,54%
Cc1ccccc1N=C(NOCc1ccc(Cl)cc1Cl)c1nonc1N,-6,6,.,-28,12µM*
CC1CCc2nc(/C(C#N)=C/c3cccnc3)sc2C1 (centres undefined),145*,52*,-33%,33,24%
Cc1ccc(-c2nc(CSCC(=O)N3CCCC3)c(C)o2)cc1,37,13,?,?,-8%
CC1(c2nc3ccccc3[nH]2)CCC(=O)N1Cc1ccc(F)cc1 (centres undefined),.,.,.,7,.
COC(=O)c1ccc(OC)c(CN2CCCN(Cc3ccc(C)cc3)S2(=O)=O)c1,.,.,.,+,.
CC1CCC2(CC1)NC(=O)N(CC(=O)c1ccc(Cl)s1)C2=O (centres undefined),26,-2,-6%,1,0%
O=[N+]([O-])c1ccc(-c2cn(-c3ccccc3)c(=S)[nH]2)cc1,22,-1,20%,38,0%
Oc1ccc(NCc2cccc(OCc3ccc(F)cc3)c2)cc1,45*,24*,?,-39,14%
COc1ccccc1-n1cnc2sc(-c3ccccc3)cc2c1=O,71,25,36%,80,0%
Cc1sc2ncnc(Nc3ccc(O)cc3)c2c1C,10,6,-22%,-32,?
O=C(Nc1nccs1)c1ccc(S(=O)(=O)c2ccccc2)cc1,-9,-4,?,5,.
Cc1noc(-c2ccc(-c3noc(-c4ccc(C(F)(F)F)cc4)n3)cc2)n1,.,.,.,14,.
Nc1nc(-c2ccccc2)c(CCCOc2ccc(NC(=O)CBr)cc2)c(=O)[nH]1,.,.,.,-15,.
CN(c1nc2ccccc2nc1Cl)S(=O)(=O)c1ccccc1,45*,27*,35%,7,40%
CC(C)Cc1nnc(NC(=O)CSc2ccccn2)s1,19,23*,.,15,?
Cc1ccc(CN2CCNC(=O)C2CC(=O)N(C)C2CCOCC2)cc1 (centres undefined),-6,-1,-4%,11,?
COc1ccc(NC(=O)C2CCN(S(=O)(=O)c3c(C)noc3/C=C/c3ccco3)CC2)cc1,.,.,.,-67*,.
Cc1nn2c(=O)cc(COC(=O)c3ccc(NC(=O)C4CCCCC4)cc3)nc2s1,.,.,.,-65*,.
Cc1cc(C(=O)OCC(=O)Nc2c(Cl)cccc2C(F)(F)F)c(C)o1,.,.,-7%,-4,9%
CCSc1nc2ccc(N3C(=O)C4C5C=CC(C5)C4C3=O)cc2s1 (centres undefined),50*,27*,52%,1,80%
COc1ccc(C(CNC(=O)c2oc3ccc(C)cc3c2C)N2CCCCC2)cc1 (centres undefined),-5,-1,?,25,?
CN(C)C(CNC(=S)Nc1cccc(Cl)c1)c1ccccc1 (centres undefined),-2,-5,?,-29,?
c1ccc(-c2cn(CC3CCCCC3)nn2)cc1,45*,37*,31%,83,182%
